The panel holds about 83,000 compounds, 20% with a hit somewhere; the sample as a whole holds those more often.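 Percent growth is the endpoint: 0 to 100 indicates growth inhibition (40 means 60% inhibition), 0 means no net growth, and negative values indicate cell death.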 Active and inactive are the calls of the source. Rule for the calls: active = growth percent below 10; inactive = the rest.
What was measured:
Test in all cases: NCI-60 one-dose screen, 48 h (100 = growth as untreated, 0 = no growth, -100 = all killed)
Conditions in all cases: 10 µM unless noted
SR leukemia = system: SR leukemia
RPMI-8226 leukemia = system: RPMI-8226 leukemia
OVCAR-8 ovarian = system: OVCAR-8 ovarian
OVCAR-5 ovarian = system: OVCAR-5 ovarian
OVCAR-4 ovarian = system: OVCAR-4 ovarian
SK-OV-3 ovarian = system: SK-OV-3 ovarian
IGROV1 ovarian = system: IGROV1 ovarian
HS 578T breast = system: HS 578T breast
NCI/ADR-RES ovarian = system: NCI/ADR-RES ovarian
T-47D breast = system: T-47D breast
BT-549 breast = system: BT-549 breast
MDA-MB-435 melanoma = system: MDA-MB-435 melanoma
SW-620 colon = system: SW-620 colon
MCF7 breast = system: MCF7 breast
HCT-116 colon = system: HCT-116 colon
HCC-2998 colon = system: HCC-2998 colon
KM12 colon = system: KM12 colon

Measured: growth

COc1cc(-c2nc3ccc(C)cc3[nH]2)ccc1OCC(=O)N=Nc1c(O)[nH]c2ccc(Cl)cc12
inactive: OVCAR-5 ovarian 11.1% | SK-OV-3 ovarian 32% | NCI/ADR-RES ovarian 83.4% | BT-549 breast 68.5%
active: SR leukemia -32.8% | RPMI-8226 leukemia -36.6% | OVCAR-8 ovarian -34.7% | OVCAR-4 ovarian -8% | IGROV1 ovarian 4.74% | HS 578T breast -22.3% | T-47D breast -43.2% | MDA-MB-435 melanoma -2.5% | SW-620 colon -58.9% | MCF7 breast -64.9% | HCT-116 colon -34.9% | HCC-2998 colon -32.5% | KM12 colon -40.1%

CC(C(=O)O)n1c(O)c(C=Nc2cccnc2)sc1=S (stereo not drawn)
inactive: SR leukemia 97.8% | RPMI-8226 leukemia 83.6% | OVCAR-8 ovarian 90.7% | OVCAR-5 ovarian 98.9% | OVCAR-4 ovarian 92.4% | SK-OV-3 ovarian 98.4% | IGROV1 ovarian 84.2% | HS 578T breast 74.9% | NCI/ADR-RES ovarian 98.7% | T-47D breast 81.2% | BT-549 breast 89.2% | MDA-MB-435 melanoma 100% | SW-620 colon 102% | MCF7 breast 86.7% | HCT-116 colon 89.4% | HCC-2998 colon 111% | KM12 colon 98.7%

Cc1cc2nc(-c3c(-c4ccc(F)cc4)nc4sccn34)[nH]c2cc1C
inactive: SR leukemia 83.2% | RPMI-8226 leukemia 87.9% | OVCAR-8 ovarian 96% | OVCAR-5 ovarian 111% | OVCAR-4 ovarian 94.7% | SK-OV-3 ovarian 94.9% | IGROV1 ovarian 95.9% | HS 578T breast 103% | NCI/ADR-RES ovarian 91.6% | T-47D breast 85.7% | BT-549 breast 109% | MDA-MB-435 melanoma 103% | SW-620 colon 108% | MCF7 breast 91.6% | HCT-116 colon 103% | HCC-2998 colon 106% | KM12 colon 96.7%

C=C1C(=O)O[C@H]2[C@H]1CC/C(CNC(=O)c1cc3ccccc3[nH]1)=C\CC[C@@]1(C)O[C@@H]21
inactive: SK-OV-3 ovarian 68% | HS 578T breast 42.7% | NCI/ADR-RES ovarian 22.4%
active: SR leukemia -37.4% | RPMI-8226 leukemia -29% | OVCAR-8 ovarian -26.2% | OVCAR-5 ovarian -46% | OVCAR-4 ovarian -7.16% | IGROV1 ovarian -26.3% | T-47D breast -42.2% | BT-549 breast -79.8% | MDA-MB-435 melanoma -37.2% | SW-620 colon -57.4% | MCF7 breast -56.7% | HCT-116 colon -84% | HCC-2998 colon -75.5% | KM12 colon -38.4%
